Measurements reported in PubChem BioAssay (NCI).
About 83,000 compounds went through this panel and 20% of them were active in at least one assay; those are over-represented in the sample as a whole.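 How to read the values: 0–100, growth inhibition (40 = 60% inhibited); 0, no net growth; -100 to 0, cell death (-40 = 40% of starting cells died; -100 = all dead).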 Active and inactive are the calls of the source. The calls were made as follows: active = growth percent below 10; inactive = the rest.

Experiments:
Assay in all cases: NCI-60 one-dose screen, 48 h (100 = growth as untreated, 0 = no growth, -100 = all killed)
RPMI-8226 leukemia = settings: 10 µM unless noted
OVCAR-8 ovarian = settings: 10 µM unless noted
OVCAR-5 ovarian = settings: 10 µM unless noted
OVCAR-4 ovarian = settings: 10 µM unless noted
SK-OV-3 ovarian = settings: 10 µM unless noted
IGROV1 ovarian = settings: 10 µM unless noted
OVCAR-3 ovarian = settings: 10 µM unless noted
HS 578T breast = settings: 10 µM unless noted
NCI/ADR-RES ovarian = settings: 10 µM unless noted
T-47D breast = settings: 10 µM unless noted
BT-549 breast = settings: 10 µM unless noted
MDA-MB-435 melanoma = settings: 10 µM unless noted
SW-620 colon = settings: 10 µM unless noted
MCF7 breast = settings: 10 µM
HCT-116 colon = settings: 10 µM unless noted
HCC-2998 colon = settings: 10 µM unless noted
KM12 colon = settings: 10 µM unless noted

Measured: growth

Cc1[nH]c2ccccc2c(=O)c1CC=C(Cl)Cl
inactive: OVCAR-5 ovarian 40.1% | SK-OV-3 ovarian 86.5% | IGROV1 ovarian 29.4% | OVCAR-3 ovarian 40.9% | HS 578T breast 84.2% | NCI/ADR-RES ovarian 52.4% | BT-549 breast 135% | MDA-MB-435 melanoma 47.5% | SW-620 colon 10.5% | HCC-2998 colon 59.3% | KM12 colon 18.2%
active: RPMI-8226 leukemia -20.7% | OVCAR-8 ovarian -84% | OVCAR-4 ovarian -18.6% | T-47D breast -26.4% | MCF7 breast -88.7% | HCT-116 colon -65.6%

CC(=Nc1ccccc1)C1=C(O)C(Cc2ccc(F)cc2)NC1=O (stereo unspecified)
active: RPMI-8226 leukemia 5.55% | OVCAR-3 ovarian -36.9% | MDA-MB-435 melanoma -53.7%
inactive: OVCAR-8 ovarian 33.3% | OVCAR-5 ovarian 44.9% | OVCAR-4 ovarian 45.5% | SK-OV-3 ovarian 11.7% | IGROV1 ovarian 36.7% | HS 578T breast 32.1% | NCI/ADR-RES ovarian 10.6% | T-47D breast 27.7% | BT-549 breast 36.8% | SW-620 colon 27.4% | MCF7 breast 16.3% | HCT-116 colon 27.5% | HCC-2998 colon 60.4% | KM12 colon 24.5%

CCOc1c(Br)cc(C2C(C(=O)OC)=CN(C)C=C2C(=O)OC)cc1OC
active: RPMI-8226 leukemia 7.41%
inactive: OVCAR-8 ovarian 85.8% | OVCAR-5 ovarian 83.9% | OVCAR-4 ovarian 72.9% | SK-OV-3 ovarian 87.5% | IGROV1 ovarian 67.7% | OVCAR-3 ovarian 83.3% | HS 578T breast 75.8% | NCI/ADR-RES ovarian 71% | T-47D breast 57.2% | BT-549 breast 78.1% | MDA-MB-435 melanoma 47.3% | SW-620 colon 58% | MCF7 breast 35.9% | HCT-116 colon 59%

CCC1=C[C@]2(C3CC(=O)N(c4ccccc4)C3=O)CC(C(C)(C)C)C[C@@H]2[C@@H]2C(=O)N(c3ccccc3)C(=O)[C@H]12 (stereo partly specified)
inactive: RPMI-8226 leukemia 59.7% | OVCAR-8 ovarian 85.5% | OVCAR-5 ovarian 88.7% | OVCAR-4 ovarian 89.4% | SK-OV-3 ovarian 88.6% | IGROV1 ovarian 90.8% | OVCAR-3 ovarian 86% | HS 578T breast 83% | NCI/ADR-RES ovarian 91.3% | T-47D breast 70.5% | BT-549 breast 86.5% | MDA-MB-435 melanoma 85.9% | SW-620 colon 88.4% | MCF7 breast 80.7% | HCT-116 colon 68.1% | HCC-2998 colon 103% | KM12 colon 85.9%

Cc1ccc(NCCNCC(O)CO)c2c(=O)c3ccccc3sc12 (stereo unspecified)
inactive: RPMI-8226 leukemia 34.6% | OVCAR-8 ovarian 14.2% | OVCAR-5 ovarian 46.8% | OVCAR-4 ovarian 34.7% | SK-OV-3 ovarian 31.8% | IGROV1 ovarian 24.3% | OVCAR-3 ovarian 29.9% | HS 578T breast 33.1% | NCI/ADR-RES ovarian 26.8% | T-47D breast 53.8% | BT-549 breast 63.2% | KM12 colon 15.4%
active: MDA-MB-435 melanoma -26% | SW-620 colon -78.7% | MCF7 breast -53.6% | HCT-116 colon -66.1% | HCC-2998 colon -75.1%

COc1ccc(Cn2c(Br)c3c(c2Br)-c2nc(NC(=O)c4ccc(OC)cc4)sc2CC3)cc1
inactive: RPMI-8226 leukemia 71.8% | OVCAR-8 ovarian 61.4% | OVCAR-5 ovarian 79.4% | OVCAR-4 ovarian 49.7% | SK-OV-3 ovarian 72.9% | IGROV1 ovarian 38.2% | OVCAR-3 ovarian 88.6% | HS 578T breast 58.1% | NCI/ADR-RES ovarian 74.7% | T-47D breast 68.7% | BT-549 breast 84.2% | MDA-MB-435 melanoma 61.8% | SW-620 colon 84% | MCF7 breast 78.5% | HCT-116 colon 75.9% | HCC-2998 colon 108% | KM12 colon 79.9%

COc1cc2cc3c(=O)n4c(cc5cc(OC)ncc54)c(=O)n3c2cn1
inactive: RPMI-8226 leukemia 98% | OVCAR-8 ovarian 112% | OVCAR-5 ovarian 110% | OVCAR-4 ovarian 114% | SK-OV-3 ovarian 113% | IGROV1 ovarian 95.8% | OVCAR-3 ovarian 109% | HS 578T breast 104% | NCI/ADR-RES ovarian 108% | T-47D breast 95.2% | BT-549 breast 106% | MDA-MB-435 melanoma 110% | SW-620 colon 105% | MCF7 breast 95.4% | HCT-116 colon 100% | HCC-2998 colon 106%

O=C(NC1CCN(Cc2ccccc2)CC1)c1cc(C(=O)NC2CCN(Cc3ccccc3)CC2)cc(C(=O)NC2CCN(Cc3ccccc3)CC2)c1
inactive: RPMI-8226 leukemia 56.4% | OVCAR-8 ovarian 91.9% | OVCAR-5 ovarian 112% | OVCAR-4 ovarian 60.5% | SK-OV-3 ovarian 79.8% | OVCAR-3 ovarian 87% | HS 578T breast 79.6% | NCI/ADR-RES ovarian 82.1% | T-47D breast 72.5% | BT-549 breast 70.5% | MDA-MB-435 melanoma 70.4% | SW-620 colon 84.6% | MCF7 breast 57.3% | HCT-116 colon 66.1% | HCC-2998 colon 107% | KM12 colon 90.8%
active: IGROV1 ovarian -33.7%

COc1cc([C@@H]2NC(=O)NC(C)=C2C(=O)Nc2nc(-c3ccc(Cl)cc3)cs2)ccc1O
inactive: RPMI-8226 leukemia 111% | OVCAR-8 ovarian 102% | OVCAR-5 ovarian 100% | OVCAR-4 ovarian 90.5% | SK-OV-3 ovarian 87.8% | IGROV1 ovarian 96.6% | OVCAR-3 ovarian 111% | HS 578T breast 101% | NCI/ADR-RES ovarian 97.2% | T-47D breast 77.1% | BT-549 breast 98.8% | MDA-MB-435 melanoma 104% | SW-620 colon 103% | MCF7 breast 103% | HCT-116 colon 99.3% | HCC-2998 colon 104% | KM12 colon 102%

COc1cc(C(C)n2cc(-c3ccccc3)nn2)ccc1OC1CCCCC1 (stereo unspecified)
inactive: RPMI-8226 leukemia 35% | OVCAR-8 ovarian 55.3% | OVCAR-5 ovarian 92.6% | OVCAR-4 ovarian 55.2% | SK-OV-3 ovarian 73.4% | IGROV1 ovarian 77.2% | OVCAR-3 ovarian 67.6% | HS 578T breast 91.4% | NCI/ADR-RES ovarian 49.3% | T-47D breast 58.8% | BT-549 breast 69.3% | MDA-MB-435 melanoma 68.1% | SW-620 colon 75.5% | MCF7 breast 49.8% | HCT-116 colon 42.5% | HCC-2998 colon 81.4%
